According to PubChem BioAssay (EPA / NIEHS):
Inconclusive results are not listed. The source made the active and inactive calls. Rule for the calls: active = hit-call score of the fitted dose curve at least 0.9, where 1 is the maximum; inconclusive = response in the unintended direction; inactive = score below 0.9.

Experiment: Tanguay_ZF_120hpf_TR_legacy: (Legacy) Oregon State University Tanguay Lab 120 Hour Post-fertilization zebrafish Assay for Touch Response (AID 2283667)
In short: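 Binary touch-response endpoint in larvae at 120 hpf after static waterborne exposure from embryo stage (28°C, 0.64% DMSO vehicle, 5 uM trimethyltin chloride as positive control); embryos dead at 24 or 120 hpf excluded; fitted as gain versus DMSO.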

| Compound | outcome | AC50 |
| --- | --- | --- |
| Cc1cc2c3c(c1)C(c1ccccc1)=N[C@@H](NC(=O)c1ccncc1)C(=O)N3CC2 | inactive |  |
| ClC(Cl)=C(c1ccc(Cl)cc1)c1ccc(Cl)cc1 | inactive |  |
| CN(C)CCO | inactive |  |
| O=NN(c1ccccc1)c1ccccc1 | inactive |  |
| ClC1=C(Cl)[C@]2(Cl)[C@@H]3[C@@H](Cl)[C@H]4O[C@H]4[C@@H]3C1(Cl)C2(Cl)Cl | inactive |  |
| N#Cc1ccc(N(CC(N)=O)CC(F)(F)F)cc1C(F)(F)F | inactive |  |
| ClC1=C(Cl)[C@]2(Cl)[C@@H]3[C@@H]4C[C@@H]([C@H]5O[C@@H]45)[C@@H]3[C@@]1(Cl)C2(Cl)Cl | inactive |  |
| Clc1ccc(Cl)cc1 | inactive |  |
| Cc1ccccc1O | inactive |  |
| CC1=C2C[C@H]3[C@@H](CC=C4C[C@@H](O)CC[C@@]43C)[C@@H]2CC[C@]12O[C@@H]1C[C@H](C)CN[C@H]1[C@H]2C |  | 22.5 µM (active) |
| C[C@]12CCC(=O)C=C1CC[C@@H]1[C@@H]2CC[C@@]2(C)[C@H]1CC[C@]2(C)O | inactive |  |
| CC(C)(O)C(=O)Nc1ccc([N+](=O)[O-])c(C(F)(F)F)c1 | inactive |  |
| c1cc2ccc3cccc4ccc(c1)c2c34 | inactive |  |
| O=S(=O)(O)C(F)(F)C(F)(F)C(F)(F)C(F)(F)C(F)(F)C(F)(F)F |  | 25.9 µM (active) |
| CCOC(=O)C(O)(c1ccc(Cl)cc1)c1ccc(Cl)cc1 | inactive |  |
| NS(=O)(=O)C(F)(F)C(F)(F)C(F)(F)C(F)(F)C(F)(F)C(F)(F)C(F)(F)C(F)(F)F | inactive |  |
| CCC(C)c1cc([N+](=O)[O-])cc([N+](=O)[O-])c1O (configuration not stated) | inactive |  |
